Compound activity as filed in PubChem.
Shown are actives, neighbours in structure and some others; about 8.7% of the full set was active somewhere.
Pf growth 48h: inhibits P. falciparum growth in the first generation, 48 h; hit rate 5.9% among 310,000; AID 504832; Potency, µM (top dose mostly 28.7 µM), without a hit: top-dose activity change, negative = inhibition, usual class: inhibitors; P. falciparum luciferase growth in erythrocytes, 48 h
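Luminescence readout; reporter = integrated firefly luciferase in P. falciparum. RBC culture at 2% hematocrit, 0.1% parasitemia final, 37 C/5% CO2; decreased signal taken as growth inhibition.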
AMA1 RON2 block: inhibitors of Plasmodium falciparum AMA1-RON2 interaction; AlphaScreen AMA1-biotinylated RON2 peptide binding; AID 720542; hit rate 0.2% among 360,000; Potency, µM (doses to about 58.2 µM), for the others: top-dose activity change, negative = inhibition, most hits filed as inhibitors;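 further: 0% = vehicle wells and -100% = peptide control; nearly all actives have a fitted effect of over 45% in size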
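AMA1 (3D7) with his tag at 25 nM final met compounds first, then biotinylated RON2 peptide at 25 nM; detection used donor plus acceptor beads, 10 µg/mL apiece, read by AlphaScreen after 30 min at room temperature.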
VACV mCherry inh: inhibitors of vaccinia virus infection (mCherry reporter signal). AID 720579. Vaccinia virus mCherry reporter infection, fluorescence. Potency, µM (titrated, usually from 36.5 µM), for inactives: top-dose activity change, negative = inhibition, actives largely listed as inhibitors. hit rate 0.63% among 310,000; calls by dose curve; tested in A549 cells; further: nearly all actives have a fitted effect of over 35% in size
Vaccinia Venus: inhibitors of vaccinia virus (Venus reporter); hit rate 0.46% among 330,000; Potency, µM (doses to about 36.5 µM), for the others: top-dose activity change, negative = inhibition, usual class: inhibitors; Vaccinia virus Venus reporter expression, fluorescence; calls by dose curve; tested in A549 cells; further: nearly all actives have a fitted effect of over 30% in size
Pf growth 96h: P. falciparum growth inhibition at 96 hour, primary screen for plastid delayed-death inhibitors; P. falciparum luciferase reporter growth, 96 h; Potency, µM (series often up to 28.7 µM), inactives show top-dose activity change, negative = inhibition, usual class: inhibitors; hit rate 6.9% among 320,000
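P. falciparum expressing integrated firefly luciferase, in erythrocytes at 2% hematocrit, 0.05% parasitemia, incubated with compounds 96 h at 37 C, 5% CO2. Growth inhibition read as loss of luminescence; two-generation exposure targets delayed-death apicoplast inhibitors.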
Starred values were filed as active, the others as inactive; i = inactive; u = inconclusive; x = no result shown. Unless noted, the call rests on the fitted dose curve; in most records, active means well fitted curve in the direction sought with a large enough effect; inconclusive means small, poorly fitted or top-dose-only effect, or another doubt; inactive means no such curve, though single readings can be large; an effect the other way counts as inactive or inconclusive. Unless noted, on the % scale 0 is the no-effect control and ±100 the full control effect; potency means the concentration at half of the fitted maximal effect.

SMILES	Pf growth 48h	AMA1 RON2 block	VACV mCherry inh	Vaccinia Venus	Pf growth 96h
O=C(Nc1nc(-c2ccc(S(=O)(=O)N3CCCC3)cc2)cs1)C1COc2ccccc2O1 (stereo unspecified)	9.3µM*	-3%	x	u	-7%
CCC(=O)N1CCc2cc(S(=O)(=O)CCC(=O)N3CCc4ccccc4C3)ccc21	-24%	-10%	-4%	-1%	12µM*
O=C(Cn1c(=O)nc(-c2ccccc2)c2ccccc21)NCCc1ccccc1	x	x	i	-10%	x
CCc1ccc(NC(=O)c2nnn(Cc3cccc(C(F)(F)F)c3)c2N)cc1	x	x	-13%	1%	x
CCOC(=O)C1CCN(c2ncnc3c2c(-c2ccccc2)cn3-c2ccc(C)c(Cl)c2)CC1	x	x	-6%	-4%	x
CCOC(=O)c1ccc(NC(=O)CN2C(=O)COc3ccc(Cl)cc32)cc1	x	x	6%	1%	x
COc1ccc(C(=O)Nc2ccc3c(c2)CCCN3C(=O)c2cccs2)c(OC)c1	u	-6%	-24%	-22%	15µM*
COc1ccc(CNC(=S)N2CCN(S(=O)(=O)c3cccc(F)c3)CC2)cc1	u	-15%	x	x	3.3µM*
COc1ccc(CCn2c(N)c(C(=O)NCc3ccco3)c3nc4ccccc4nc32)cc1OC	5.2µM*	50%	-23%	-11%	18%
COc1ccccc1NC(=O)CN1C(=O)COc2ccc(C)cc21	-14%	16%	-19%	-6%	-21%
COc1ccc2[nH]c3c(c2c1)CCN1C(=O)N([C@@H](C)C(=O)NCc2ccccc2OC)C(=O)[C@]31C	4.1µM*	-18%	-13%	-6%	7.4µM*
COc1ccc(/C=C2/SC(=S)N(CCCC(=O)Nc3cccc(O)c3)C2=O)cc1	15µM*	-16%	u	10%	u
Clc1ccc(-c2c[n+](Cc3ccc(Br)cc3)c3n2CCCCC3)cc1	0.41µM*	6%	-14%	-8%	0.059µM*
CCn1c2ccccc2c2cc(N=C3SC(CC(=O)Nc4ccccc4OC)C(=O)N3CCOC)ccc21 (stereo unspecified)	9.3µM*	-1%	u	-12%	u
O=C(c1ncn(Cc2ccccc2)c1C(=O)N1CCc2ccccc2C1)N1CCc2ccccc2C1	1.5µM*	16%	-27%	-17%	u
Cc1ccc(S(=O)(=O)Cn2nnnc2C(C)N2CCN(C(=O)c3ccco3)CC2)cc1 (stereo unspecified)	10µM*	1%	-27%	-26%	5.2µM*
CCC1(C)Cc2c(sc3nc(SC)n(-c4ccc(C)cc4)c(=O)c23)CO1 (stereo unspecified)	x	x	-6%	2%	x
O=C(N/N=C/c1c(O)ccc2ccccc12)Nc1ccccc1	x	67%	x	x	x
CC(=O)Nc1ccc(NS(=O)(=O)c2c(C)nc3sccn3c2=O)cc1	x	x	-13%	-5%	x
O=C(Nc1ccccc1)c1cccc(N2C(=O)C3C4CC(C(Br)C4Br)C3C2=O)c1 (stereo unspecified)	1.5µM*	-4%	-2%	-13%	u
Cc1c(-c2ccccc2)[nH]n2c(=O)c3c(nc12)CCCC3	u	16%	-13%	-16%	u
CCn1c(=O)c2sccc2n2c(CCC(=O)Nc3ccc(OC)cc3OC)nnc12	x	x	-5%	-13%	x
COc1ccc(C(=O)C(C)N(C(=O)c2ccc(Cl)cc2Cl)N2C(=O)C3C4C=CC(C4)C3C2=O)cc1 (stereo unspecified)	7.4µM*	0%	-22%	-18%	u
COc1ccc(CS(=O)(=O)CC(C)(O)c2ccc(Cl)cc2)cc1 (stereo unspecified)	13%	0%	x	x	13%
COc1cc2c(cc1OC)C1Cc3ccc(OC)c(OC)c3CN1CC2 (stereo unspecified)	1.3µM*	-1%	7%	-12%	u
SMILES	Pf growth 48h	AMA1 RON2 block	VACV mCherry inh	Vaccinia Venus	Pf growth 96h
COc1ccc(CCn2c(C(C)C)nc3oc4ccccc4c(=O)c3c2=O)cc1	8.3µM*	-9%	x	x	6.6µM*
O=C(Nc1cc(F)cc(F)c1)c1ccc(NCCc2ccccc2)c([N+](=O)[O-])c1	13%	-17%	-15%	-7%	u
O=C(Cc1ccc(F)cc1)N1CCC(CC2CC(c3ccc(Cl)cc3)=NO2)(C(=O)NCC2CCCCC2)CC1 (stereo unspecified)	u	-4%	u	u	4.7µM*
CCN(CC)C1CCN(C(=O)c2cnn(-c3nccc(-c4ccco4)n3)c2C(C)C)C1 (stereo unspecified)	x	x	-11%	-4%	x
CC(Nc1cc(N2CCN(S(=O)(=O)N(C)C)CC2)ccc1[N+](=O)[O-])c1ccccc1 (stereo unspecified)	15µM*	-18%	-10%	-23%	182%
COC(=O)C1=C(c2ccccc2OCc2ccccc2)C[C@@H]2CC[C@H]1N2C(=O)NCc1ccc(OC)c(OC)c1	13µM*	-12%	i	-21%	u
